Assay outcomes: PubChem, several laboratories
Only some compounds are listed: those with a hit (about 4.7% of all), similar ones and a draw of the others.
EBI2 antag: antagonists of human EBI2 receptor; P32249; EBI2 beta-arrestin recruitment, luminescence, 7a,25-OHC stimulated; inhibition, % at 5 µM; 360,000 compounds, 0.81% hits; AID 651636; in the data active = inhibition above about 38%;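 also: enzyme fragment complementation signal reports receptor beta-arrestin coupling in cells; 0% = agonist plus DMSO wells and 100% = wells without agonist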
Target sequence (P32249 whole entry, looked up, the tested form may be a part): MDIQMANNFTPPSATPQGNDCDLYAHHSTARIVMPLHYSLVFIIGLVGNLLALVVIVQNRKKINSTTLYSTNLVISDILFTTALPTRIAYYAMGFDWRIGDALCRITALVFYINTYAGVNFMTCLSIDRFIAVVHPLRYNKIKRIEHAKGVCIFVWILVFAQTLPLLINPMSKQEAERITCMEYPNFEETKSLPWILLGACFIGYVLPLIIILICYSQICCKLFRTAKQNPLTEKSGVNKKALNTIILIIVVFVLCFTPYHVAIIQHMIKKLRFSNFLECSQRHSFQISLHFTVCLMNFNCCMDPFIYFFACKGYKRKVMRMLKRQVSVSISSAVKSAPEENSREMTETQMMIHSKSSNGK
SKKanGAS inh: SKKanGAS growth inhibition. S. pyogenes SKKanGAS, kanamycin growth, BacTiter-Glo, 6 h. inhibition, % at 7.5 µM. 300,000 compounds, 1.3% hits. AID 1662;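 active = mean replicate score, as percent of positive control median, at least 50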;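 also: strain carries kanamycin resistance gene driven by streptokinase promoter and grows in 40 µg/ml kanamycin; loss of luminescence reflects streptokinase promoter inhibition or plain growth inhibition; 0% = median of DMSO wells and 100% = positive control at its reference dose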
tim23-1 inh: growth inhibitors of tim23-1 mutant yeast. 330,000 compounds, 1.3% hits. AID 463212. inhibition, % at 20 µM. S. cerevisiae tim23-1 growth, BacTiter-Glo luminescence, 24 h;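 active = growth inhibition of the mutant yeast at or above 50%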;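 also: temperature-sensitive mutant grown at 25 °C; plate controls were DMSO-treated mutant yeast for no effect and medium wells lacking yeast for full effect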
tim10-1 inh: tim10-1 yeast growth inhibition. S. cerevisiae tim10-1 ts strain growth, BacTiter-Glo, 24 h. inhibition, % at 20 µM. 330,000 compounds, 2.2% hits;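 active = inhibition of at least 40%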;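 also: mutant grown at 25 °C; 0% = DMSO wells with yeast and 100% = wells holding no yeast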
TIM10 inh: TIM10 yeast growth inhibition; 330,000 compounds, 1.4% hits; inhibition, % at 10 µM; S. cerevisiae TIM10 strain growth, BacTiter-Glo luminescence, 24 h;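 active = inhibition of 40% or more at the single tested concentration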;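 also: wild-type TIM10 isogenic control strain grown at permissive 25 °C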
PfHsp90 yeast 2: growth inhibition of yeast expressing Plasmodium Hsp90. 310,000 compounds, 0.32% hits. AID 504621. inhibition, % at 9.4 µM. S. cerevisiae expressing PfHsp90, BacTiter-Glo ATP, 48 h; yeast lacking PDR1 and PDR3 efflux regulators;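 active = every replicate shows inhibition above about 80%, whatever the replicate mean, limit read from the data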;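 also: 0% = DMSO neutral controls and 100% = 20 µM radicicol positive controls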
TIM10 conf: TIM10 yeast growth inhibition, confirmed | 4,600 compounds, 63% hits | inhibition, % at 10 µM | shares compounds with TIM10 inh | S. cerevisiae tim10 strain growth, BacTiter-Glo luminescence, 24 h;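 active = inhibition of yeast growth at or above a set limit in either of two replicates at 10 µM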;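 also: this counterscreen used the strain with wild-type TIM10; 0% = yeast with DMSO and 100% = medium wells lacking yeast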
Starred values were filed as active, the others as inactive.

Cc1ccsc1CN(C)C(=O)CN1C(=O)NC2(CCCc3ccccc32)C1=O (configuration not stated) was read as EBI2 antag 0, tim23-1 inh -7, tim10-1 inh 11, TIM10 inh 96*, PfHsp90 yeast 2 -7 and TIM10 conf -2.
Screening CCCN(CCC)CCCNC(=O)c1cc2cc3ccc(OC)cc3nc2o1 returned EBI2 antag -3, SKKanGAS inh 1, tim23-1 inh 50, tim10-1 inh 36, TIM10 inh 65*, PfHsp90 yeast 2 -24 and TIM10 conf -33.
Screening CC(=O)/C(=C/N(C)C)Sc1ccc(C)cc1 returned EBI2 antag 4, SKKanGAS inh 7, tim23-1 inh 7, tim10-1 inh -18, TIM10 inh -2 and PfHsp90 yeast 2 6.
CCOc1cccc2sc(N(CCCN(C)C)C(=O)c3ccc(S(=O)(=O)N(C)CC4CCCO4)cc3)nc12 (configuration not stated) was read as EBI2 antag -5, SKKanGAS inh 3, tim23-1 inh -2, tim10-1 inh 2, TIM10 inh 3 and PfHsp90 yeast 2 4.
`CCc1sc(C(=O)Nc2ncccc2O)cc1C` gave EBI2 antag -2, SKKanGAS inh 1, tim23-1 inh 22, tim10-1 inh 6 and TIM10 inh 10.
`Cc1ccc(Cl)cc1N1CCN(C(=O)CSc2nnc3n2C(C)(C)Cc2ccccc2-3)CC1` gave EBI2 antag 13, SKKanGAS inh 36, tim23-1 inh 4, tim10-1 inh 2 and TIM10 inh 16.
`CN1CCN(c2nc(-c3ccc(Cl)cc3)nc3ccccc23)CC1` gave EBI2 antag -7, SKKanGAS inh 4, tim23-1 inh 46, tim10-1 inh 17, TIM10 inh 41*, PfHsp90 yeast 2 -12 and TIM10 conf 22.
Clc1ccc(-c2n[nH]c3c2CCCC3)cc1 was read as EBI2 antag 0, SKKanGAS inh -6, tim23-1 inh 42, tim10-1 inh 24, TIM10 inh 41*, PfHsp90 yeast 2 -14 and TIM10 conf 34*.
NNc1nc(Nc2ccccc2)nc(N2CCCCC2)n1 was read as EBI2 antag -1, SKKanGAS inh 26, tim23-1 inh 37, tim10-1 inh 32, TIM10 inh 41*, PfHsp90 yeast 2 3 and TIM10 conf 6.
For CS(=O)(=O)c1ccc(S(=O)(=O)N2CCN(C(=O)C(O)c3ccccc3)CC2)cc1 (configuration not stated) the results were EBI2 antag -5.
CCN1C(=O)[C@@H]2[C@@H](c3ccc(-c4ccc(F)cc4)c(OC)c3)N3CCC[C@@]3(C(=O)OC)[C@@H]2C1=O was read as EBI2 antag -2, tim23-1 inh 6, tim10-1 inh -4, TIM10 inh -2 and PfHsp90 yeast 2 -21.
CCC(C)NCCOCCOc1ccc(Cl)c2ccccc12 (configuration not stated) was read as EBI2 antag 0, SKKanGAS inh -5, tim23-1 inh 8, tim10-1 inh 7, TIM10 inh 18 and PfHsp90 yeast 2 -7.
Screening Cc1cc(NC(=S)NC(=O)C2CC2)ccc1Br returned EBI2 antag -12, SKKanGAS inh 0, tim23-1 inh 47, tim10-1 inh 32, TIM10 inh 41* and TIM10 conf 42*.
CCC(=O)c1ccc(OCCn2cnc3ccccc32)cc1 was read as EBI2 antag -2, SKKanGAS inh -12, tim23-1 inh 3, tim10-1 inh 11 and TIM10 inh -2.
For CCOC(=O)c1c(N)sc2c(OCC)c(Br)ccc12 the results were EBI2 antag 20, SKKanGAS inh -5, tim23-1 inh 47, tim10-1 inh 30, TIM10 inh 41*, PfHsp90 yeast 2 25 and TIM10 conf 23.
O=[N+]([O-])c1ccc(-c2cn(-c3ccc(Cl)cc3)cn2)cc1 was read as EBI2 antag 31.
Screening CC(C)N(Cc1ccccc1)C(=O)C1CCCN(c2ncnc3c2nc2n3CCCCC2)C1 (configuration not stated) returned EBI2 antag 16, SKKanGAS inh -7, tim23-1 inh 25, tim10-1 inh 31, TIM10 inh 10 and PfHsp90 yeast 2 19.
Screening O=[N+]([O-])c1ccc(/C=N/Nc2ccnc3cc(Cl)ccc23)o1 returned EBI2 antag 28, SKKanGAS inh inconclusive, tim23-1 inh -2, tim10-1 inh 24, TIM10 inh 64*, PfHsp90 yeast 2 -16 and TIM10 conf 71*.
`CCN(CCNC(=O)C1CCCN(c2ncnc3c2nc2n3CCCCC2)C1)Cc1ccccc1` (configuration not stated) gave EBI2 antag -8, SKKanGAS inh 5, tim23-1 inh 1, tim10-1 inh 2, TIM10 inh 71*, PfHsp90 yeast 2 2 and TIM10 conf 1.
COc1ccccc1-c1cc(C(F)(F)F)nc(S(=O)(=O)CCCC(=O)NC(C)C)n1 was read as EBI2 antag -12, SKKanGAS inh 7, tim23-1 inh 32, tim10-1 inh 38, TIM10 inh 42*, PfHsp90 yeast 2 -18 and TIM10 conf -20.
For CCCn1c(N)c(N(CCOC)C(=O)c2ccc(S(=O)(=O)N3CCOCC3)cc2)c(=O)[nH]c1=O the results were EBI2 antag -10 and PfHsp90 yeast 2 14.
`CC(C)(O)c1[nH]c2cc(C(F)(F)F)ccc2c1C(C)(C)O` gave EBI2 antag -9, SKKanGAS inh -5, tim23-1 inh 8, tim10-1 inh -6, TIM10 inh 67*, PfHsp90 yeast 2 -4 and TIM10 conf 4.
O=[N+]([O-])CC(c1ccccc1)c1c[nH]c2ccccc12 (configuration not stated) was read as EBI2 antag -20, SKKanGAS inh 10, tim23-1 inh 39, tim10-1 inh 19, TIM10 inh 45* and TIM10 conf 55*.
`O=C(c1ccco1)N1CCN(S(=O)(=O)/C=C/c2ccccc2)CC1` gave EBI2 antag 7, SKKanGAS inh -10, tim23-1 inh 7, tim10-1 inh 16, TIM10 inh 6 and PfHsp90 yeast 2 9.
For O=C(c1ccc(S(=O)(=O)Cc2cc(F)ccc2F)c([N+](=O)[O-])c1)N1CCCC1 the results were EBI2 antag -27, SKKanGAS inh 4, tim23-1 inh 40, tim10-1 inh 28, TIM10 inh 27 and PfHsp90 yeast 2 17.
For COc1ccccc1-c1cc(C(F)(F)F)nc(S(=O)(=O)CCCC(=O)NCc2ccc(F)cc2)n1 the results were EBI2 antag 9, SKKanGAS inh -8, tim23-1 inh 9, tim10-1 inh 38, TIM10 inh 50* and TIM10 conf 14.
